The whole screen tested about 310,000 compounds, of which about 14,000 (4.5%) showed an effect of 50% or more. Effects have a minus sign here. Only a selection was taken, and strong results are over-represented in it overall.
Each compound was assayed against human ether-à-go-go-related gene (hERG) potassium channel (human, UniProt Q12809) (assay: primary screen, population patch clamp on CHO cells stably expressing hERG; higher = less effect of the substance).
Sequence of human ether-à-go-go-related gene (hERG) potassium channel (Q12809 whole entry, looked up): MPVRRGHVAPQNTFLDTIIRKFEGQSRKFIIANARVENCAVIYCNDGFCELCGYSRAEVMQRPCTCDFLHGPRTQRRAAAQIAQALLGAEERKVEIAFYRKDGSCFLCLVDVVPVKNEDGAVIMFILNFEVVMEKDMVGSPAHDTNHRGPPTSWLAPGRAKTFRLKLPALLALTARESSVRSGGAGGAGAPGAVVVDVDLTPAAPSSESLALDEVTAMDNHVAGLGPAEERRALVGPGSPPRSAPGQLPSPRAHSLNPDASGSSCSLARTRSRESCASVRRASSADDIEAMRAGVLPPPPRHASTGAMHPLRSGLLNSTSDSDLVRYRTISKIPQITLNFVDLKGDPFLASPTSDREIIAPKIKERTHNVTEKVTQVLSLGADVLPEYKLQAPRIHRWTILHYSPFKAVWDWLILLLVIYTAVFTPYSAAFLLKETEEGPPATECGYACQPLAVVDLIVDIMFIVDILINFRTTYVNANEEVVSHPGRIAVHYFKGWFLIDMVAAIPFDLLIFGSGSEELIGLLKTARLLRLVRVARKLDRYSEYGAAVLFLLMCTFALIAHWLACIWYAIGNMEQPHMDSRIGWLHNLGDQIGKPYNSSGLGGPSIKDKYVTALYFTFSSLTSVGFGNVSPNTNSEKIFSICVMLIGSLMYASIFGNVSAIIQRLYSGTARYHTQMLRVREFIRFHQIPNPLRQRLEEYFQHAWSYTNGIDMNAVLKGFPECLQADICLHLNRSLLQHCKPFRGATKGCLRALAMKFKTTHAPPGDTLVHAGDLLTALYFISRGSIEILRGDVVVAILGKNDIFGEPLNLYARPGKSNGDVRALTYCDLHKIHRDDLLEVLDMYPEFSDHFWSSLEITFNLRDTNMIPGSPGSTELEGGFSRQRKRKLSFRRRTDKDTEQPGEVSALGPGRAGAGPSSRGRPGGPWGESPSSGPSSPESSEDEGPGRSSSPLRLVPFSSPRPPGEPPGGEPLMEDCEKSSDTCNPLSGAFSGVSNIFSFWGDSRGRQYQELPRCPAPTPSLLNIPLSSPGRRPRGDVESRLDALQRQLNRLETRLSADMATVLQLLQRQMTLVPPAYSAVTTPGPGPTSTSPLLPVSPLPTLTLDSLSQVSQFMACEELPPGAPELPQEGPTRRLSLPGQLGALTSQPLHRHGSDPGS
In the case of `CC(CCc1ccccc1)OS(N)(=O)=O` (stereo not shown), the “hERG current change (%, negative = inhibition) at 10uM” value is reported as 8.74%. For `O=C(CNC(=O)c1ccccc1)NCCc1ccc(O)c(O)c1`, the “hERG current change (%, negative = inhibition) at 10uM” value was 1.15%. With `CC(=O)Oc1ccc2nc(CN3C(=O)c4ccc([N+](=O)[O-])cc4C3=O)oc(=O)c2c1` the “hERG current change (%, negative = inhibition) at 10uM” value was 10%. For `O=S(=O)(c1ccc(Cl)cc1)c1nc(-c2ccccc2F)oc1NCCCN1CCOCC1`, the “hERG current change (%, negative = inhibition) at 10uM” value was -10.4%. In the case of `CCCCOc1ccc(CCN)cc1Cl.Cl`, the “hERG current change (%, negative = inhibition) at 10uM” value is reported as -13.7%. With `Cc1cc(=O)n(C2CCS(=O)(=O)C2)[nH]1` (stereo not shown) the “hERG current change (%, negative = inhibition) at 10uM” value was 14.7%. In the case of `O=C(Nc1ccc(Cl)cc1)c1cccnc1N1CCCCC1`, the “hERG current change (%, negative = inhibition) at 10uM” value is reported as -13.3%. `CC(=O)N1CCC(=NNC(=O)CSc2cc(C)c(Br)cc2C)CC1` was tested, and the “hERG current change (%, negative = inhibition) at 10uM” value was 6.38%. For `Cc1cc(-c2ccccc2)cc(-c2ccccc2)[n+]1C.[Cl-]`, the “hERG current change (%, negative = inhibition) at 10uM” value was -13.6%. In the case of `CCCN(CCC)CCN1C(=O)C2C(C(=O)Nc3ccc(C)cc3)C3C=CC2(O3)C1C(=O)NC1CCCCC1` (stereo not shown), the “hERG current change (%, negative = inhibition) at 10uM” value is reported as -30.2%. With `CC(C)C(=O)N(Nc1nc2ccccc2s1)C(=O)C(C)C` the “hERG current change (%, negative = inhibition) at 10uM” value was -0.224%. In the case of `C=CCNc1oc(-c2cccs2)nc1S(=O)(=O)c1ccccc1`, the “hERG current change (%, negative = inhibition) at 10uM” value is reported as -24.7%. In the case of `Cc1ccc(C(=O)C[n+]2cc(-c3ccccc3)n3c2CCCCC3)cc1.[Br-]`, the “hERG current change (%, negative = inhibition) at 10uM” value is reported as -11.3%. In the case of `O=C1N/C(=N\N=C\c2ccco2)SC1Cc1ccc(F)cc1` (stereo not shown), the “hERG current change (%, negative = inhibition) at 10uM” value is reported as 14%. In the case of `CC(C)Oc1ccc(C(=O)N2CCN(C(=O)c3ccco3)CC2)cc1`, the “hERG current change (%, negative = inhibition) at 10uM” value is reported as -29.6%. For `O=C(CSc1cccc[n+]1[O-])Nc1cc(S(=O)(=O)N2CCOCC2)ccc1N1CCOCC1`, the “hERG current change (%, negative = inhibition) at 10uM” value was 16%. In the case of `O=C(OCc1nnc(-c2ccc([N+](=O)[O-])cc2)o1)C1CC(=O)N(CCc2ccccc2)C1` (stereo not shown), the “hERG current change (%, negative = inhibition) at 10uM” value is reported as -61.7%. For `CCn1c(SCC(=O)NNC(=O)c2ccc(C)cc2)nnc1-c1ccncc1`, the “hERG current change (%, negative = inhibition) at 10uM” value was -0.879%. In the case of `COc1ccc(Cl)cc1NC(=S)N(Cc1cccnc1)Cc1ccco1`, the “hERG current change (%, negative = inhibition) at 10uM” value is reported as -73.8%. `O=C(c1n[nH]c(=O)c2ccccc12)N1CCN(Cc2ccc3c(c2)OCO3)CC1` was tested, and the “hERG current change (%, negative = inhibition) at 10uM” value was 2.15%. In the case of `COc1ccccc1OCCCCN1CCC(C)CC1`, the “hERG current change (%, negative = inhibition) at 10uM” value is reported as -16%. `CCc1nnc(NC(=O)C2CCCN(S(=O)(=O)c3ccccc3)C2)s1` (stereo not shown) was tested, and the “hERG current change (%, negative = inhibition) at 10uM” value was 5.15%. `O=C(Cc1ccc(S(=O)(=O)N2CCOCC2)s1)NCCC(c1ccccc1)c1ccccc1` was tested, and the “hERG current change (%, negative = inhibition) at 10uM” value was -54.8%. `O=C(c1ccc(Cn2cnnn2)cc1)N1CCCC(Nc2ccc(F)cc2)C1` (stereo not shown) was tested, and the “hERG current change (%, negative = inhibition) at 10uM” value was -0.196%. In the case of `COC(=O)c1cccc(CSc2nnc(C)s2)c1`, the “hERG current change (%, negative = inhibition) at 10uM” value is reported as -1.67%. `Cc1cc(C(=O)Nc2ccc3c(c2)OCCO3)c(C)o1` was tested, and the “hERG current change (%, negative = inhibition) at 10uM” value was 4.25%. In the case of `C/C(CC(=O)Nc1cccc(Cl)c1C)=N\NC(=O)Cc1csc(N)n1`, the “hERG current change (%, negative = inhibition) at 10uM” value is reported as 2.42%. `CCOc1ccc2oc(C(=O)NC3CCN(Cc4ccccc4)CC3)c(C)c2c1.Cl` was tested, and the “hERG current change (%, negative = inhibition) at 10uM” value was -15.1%. For `CCOC(=O)c1oc2ccc(OC)cc2c1NC(=O)CN1CCN(C)CC1.Cl`, the “hERG current change (%, negative = inhibition) at 10uM” value was -5.54%. With `Cc1ccc(OCCNC(=O)CNC(=O)c2ccccc2Cl)cc1` the “hERG current change (%, negative = inhibition) at 10uM” value was -3.58%. `COc1ccc(S(=O)(=O)NCC(c2cccnc2)N2CCN(Cc3ccccc3)CC2)cc1C` (stereo not shown) was tested, and the “hERG current change (%, negative = inhibition) at 10uM” value was -79.6%. With `COc1cccc(CN2CCN(C(=O)c3cccc4ccccc34)CC2)c1.O=C(O)C(=O)O` the “hERG current change (%, negative = inhibition) at 10uM” value was -12%. With `O=C(N/N=C/c1cc(Cl)cc([N+](=O)[O-])c1O)C(O)(c1ccccc1)c1ccccc1` the “hERG current change (%, negative = inhibition) at 10uM” value was -53%. For `CCCCCC(=O)N/N=C/c1ccc(N(C)C)cc1`, the “hERG current change (%, negative = inhibition) at 10uM” value was -19.2%. For `CC(C)N(C)C(=O)CCc1nnc(CCc2c[nH]c3ccccc23)o1`, the “hERG current change (%, negative = inhibition) at 10uM” value was 6.75%. `Cc1ccccc1CSc1nnc(-c2ccco2)n1Cc1ccco1` was tested, and the “hERG current change (%, negative = inhibition) at 10uM” value was -75.4%. For `Cc1ccc(CSCC(=O)N2CCN(c3ccccc3)CC2)cc1`, the “hERG current change (%, negative = inhibition) at 10uM” value was -9.06%. With `Cl.c1cc(CNC23CC4CC(CC(C4)C2)C3)ccn1` the “hERG current change (%, negative = inhibition) at 10uM” value was -20.2%. In the case of `O=C(C1=C[C@@H](c2ccc(C(F)(F)F)cc2)C[C@@H](OCCCCO)O1)N1CCN(Cc2ccc3c(c2)OCO3)CC1`, the “hERG current change (%, negative = inhibition) at 10uM” value is reported as -68.8%. With `N#C/C(N)=C(/C#N)N=Cc1cccc(Cl)c1` the “hERG current change (%, negative = inhibition) at 10uM” value was 4.99%. In the case of `COc1ccc(OC)c(-c2csc(NC(=O)C3c4ccccc4Oc4ccccc43)n2)c1`, the “hERG current change (%, negative = inhibition) at 10uM” value is reported as -5.7%. In the case of `Cc1ccc(S(=O)(=O)Nc2cccc(-n3cnnn3)c2)cc1C(=O)O`, the “hERG current change (%, negative = inhibition) at 10uM” value is reported as 3.97%. With `COc1ccccc1NC(=O)C1(C)Cc2ccccc2C(=O)O1` (stereo not shown) the “hERG current change (%, negative = inhibition) at 10uM” value was -10.2%. In the case of `Cc1nn(Cc2ccccc2Cl)c(Cl)c1C(=O)O`, the “hERG current change (%, negative = inhibition) at 10uM” value is reported as 8.83%. With `CCCC[n+]1c(-c2ccc(Cl)cc2Cl)csc1Nc1ccccc1.[Cl-]` the “hERG current change (%, negative = inhibition) at 10uM” value was -6.7%. With `Cc1ccsc1CN(C)C(=O)c1cc(S(=O)(=O)N2CCOCC2)ccc1N1CCCC1` the “hERG current change (%, negative = inhibition) at 10uM” value was -40.5%. With `Cn1c(N)c(C(=O)COC(=O)/C=C/c2ccc(F)cc2)c(=O)n(C)c1=O` the “hERG current change (%, negative = inhibition) at 10uM” value was -51.8%. In the case of `Clc1ccc(CN2CCC(c3ccccc3)CC2)cc1`, the “hERG current change (%, negative = inhibition) at 10uM” value is reported as -59.1%. In the case of `O=S(=O)(NCC(c1cccnc1)N1CCN(c2ccccc2)CC1)c1cccs1` (stereo not shown), the “hERG current change (%, negative = inhibition) at 10uM” value is reported as -60.4%. For `CCCCn1c(SCC(=O)NNC(=O)c2ccco2)nnc1-c1ccco1`, the “hERG current change (%, negative = inhibition) at 10uM” value was 4%. `Cc1nn(C)c(C)c1S(=O)(=O)N1CCCC(C(=O)N2CCN(c3ccccc3)CC2)C1` (stereo not shown) was tested, and the “hERG current change (%, negative = inhibition) at 10uM” value was -27.6%. In the case of `CCN(CC)S(=O)(=O)c1ccc(OC)c(NC(=O)C2CC(=O)N(c3ccc(C)cc3)C2)c1` (stereo not shown), the “hERG current change (%, negative = inhibition) at 10uM” value is reported as -19.6%.
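Further: peak tail current of the secondary pulse compared with the same well before compound.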
